# Source: PubChem
# Compounds with a hit are over-represented: about 2.8% of the library has one in this group of screens.
# KDM5B inh – blocks human KDM5B histone demethylase activity. Q9UGL1. KDM5B demethylase, FDH-coupled NADH fluorescence (FDH is formaldehyde dehydrogenase). Potency, µM (series often up to 57.7 µM), usual class: inhibitors. 2.6% of 220,000 active. AID 1347165; further: nearly all actives have a fitted effect of over 70% in size
#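 Coupled FDH/NAD⁺ fluorescence readout. KDM5BΔAP 200 nM final; compound titration, 10 min RT preincubation; substrate mix 12.5 µM H3K4me3, 25 µM 2-OG, 50 µM Fe(II), 100 µM ascorbate, 0.25 mM NAD⁺, 0.25 U/mL FDH; ΔRFU over 30 min.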
# SNCA viab count – reduces viability of HEK-293 SNCA reporter cells; HEK-293-SNCA-luc viability, GF-AFC fluorescence, 24 h; 0.12% of 150,000 active; Potency, µM (series often up to 57.1 µM), hits mostly cytotoxic; further: nearly all actives have a fitted effect of over 30% in size
#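 HEK-293-SNCA-luc cells (1500/well) plated 24 h, then exposed 24 h to a dilution series; GF-AFC added 30 min at 37C, fluorescence 405/540 nm; normalised to medium-only and DMSO wells, Hill fit.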
# SNCA expr inhib – SNCA gene expression inhibition; HEK-293 SNCA-luciferase knock-in, luminescence, 24 h; Potency, µM (highest dose often 57.2 µM), actives largely listed as inhibitors; 0.17% of 140,000 active; AID 1671194; further: nearly all actives have a fitted effect of over 45% in size
# IP6K1 inhibitor – blocks human inositol hexakisphosphate kinase 1 | IP6K1 kinase, ADP-Glo luminescence, 2 h; active compounds read low | activity change, % (series mostly up to about 58 µM) | 0.81% of 140,000 active | AID 1645851; in the data active means activity change below about -25%
#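 ADP-Glo luminescence measures ADP made by human IP6K1 during a 2 h RT reaction with ATP/IP6 (mix at 1.3 mM/130 uM); top library doses 57.5 and 19.1 uM final.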
# Numbers stand for hits; n = inactive; u = inconclusive; x = no result shown; ! = not active in a repeat. Unless noted, the call rests on the fitted dose curve; in most records, active means well fitted curve in the direction sought with a large enough effect; inconclusive means small, poorly fitted or top-dose-only effect, or another doubt; inactive means no such curve, though single readings can be large; an effect the other way counts as inactive or inconclusive.
SMILES,KDM5B inh,SNCA viab count,SNCA expr inhib,IP6K1 inhibitor
COc1nccnc1NC1CCN(C(=O)Cc2c(C)noc2C)CC1,31.6µM,n,n,n
CN(C)CC(NC(=O)CNC(=O)NCc1ccccc1)c1ccccc1 (stereo not drawn),n,x,x,x
CCN(CC1CCOC1)C(=O)c1nn(C(C)C)c(=O)c2ccccc12 (stereo not drawn),n,x,x,x
O=C1Nc2ccc(-c3ccc4c(c3)OCO4)cc2C(=O)N2CCN(C(=O)NC3CCCCC3)C[C@H]12,11µM,n,n,n
COc1cc2c(cc1OC)C(C[C@H]1CN(C(=O)c3ccc(N(C)C)cc3)CC[C@H]1CC(=O)O)=NCC2,28.2µM,n,n,n
Cc1cn2nc(C(=O)Nc3ccc(C(F)(F)F)cc3)cc2c(N2CCSCC2)n1,28µM,n,n,n
CN(C)c1cccc(C(=O)Nc2ccc(CC#N)cc2)c1,n,x,x,x
COc1ccc(CN2CCc3nc(C(=O)Nc4ccc(Cl)cc4)oc3CC2)cn1,u,n,n,n
O=C(NCc1cccnc1)c1nc(-c2ccc(Cl)cc2)c2ccccn12,28µM,n,n,n
Cc1cccc(N2CCN(C(=O)c3noc(-c4ccc5c(c4)OCO5)n3)CC2)c1,u,n,n,n
COc1ccccc1-c1ccc(CN2CCCCC2C(=O)NCc2ccccc2F)cc1 (stereo not drawn),x,x,x,n
Cc1nc2cc(NC(=O)c3cccc(F)c3)ccc2o1,n,x,x,x
COc1ccc(-c2cc3nc4c(c(=O)n3[nH]2)CN(S(=O)(=O)c2cccs2)CC4)cc1,u,n,u,n
Cc1cccc(CN2CCN(Cn3nc(C)c4ccccc4c3=O)CC2)c1,n,x,x,x
COc1ccc(-c2nc(-c3nnn4c3COC(c3ccc(C)cc3)C4)no2)c(OC)c1 (stereo not drawn),20µM,n,n,n
Cn1nccc1C(=O)N[C@@H]1CN(c2ncccn2)C[C@H]1CO,u,n,n,n
O=C(CCl)NC(NC(=O)CCl)c1ccccc1,n,x,x,x
CC(=O)NC1(C(F)(F)F)C(=O)N(Cc2ccccc2)C(C)=C1C(=O)c1ccccc1 (stereo not drawn),n,x,x,x
CN(c1ccccc1)c1ccc2nnc(-c3cc(C(=O)NCc4cccnc4)ccn3)n2n1,35µM,n,n,n
CC(C)(Oc1nn(CC2CCOCC2)c2ccccc12)C(=O)NC1CCOCC1,35µM,n,n,n
CCCN1CCCCC12Cc1ccccc1CN(C(=O)C1CCCC1)C2 (stereo not drawn),50µM,n,n,n
Cc1ccc(C(O)Cn2ccn3nc(-c4ccc(F)cc4)cc3c2=O)cc1 (stereo not drawn),14µM,n,n,n
Cc1nc(CN2CC3(CCN(C)C3)c3cc(C(=O)NCc4cccs4)ccc32)cs1 (stereo not drawn),35.5µM,n,n,n
O=C(Nc1ccc(F)c(F)c1)N1CCc2c(c3ccccc3n2CC2CC2)C1,22µM,n,u,n
O=C(Nc1ccnc(Cl)c1)[C@@H]1CCCN1c1ccnc2ccnn12,x,x,x,n
SMILES,KDM5B inh,SNCA viab count,SNCA expr inhib,IP6K1 inhibitor
O=C(CC1(O)C(=O)N(Cc2ccccc2)c2ccccc21)c1ccccc1Cl (stereo not drawn),n,x,x,x
O=C(Nc1ccc(C2(C(=O)N3CCN(c4ccccn4)CC3)CCCCC2)cc1)C1CC1,28µM,n,n,n
Cc1cccc(-c2noc(-c3nnn4c3COC(c3ccc(F)cc3)C4)n2)c1 (stereo not drawn),n,u,n,n
COCCNc1ncnc2c1CN(C1CCCC1)C(=O)CN2C,u,n,n,n
CCc1ccc(-c2nc(-c3nc(-c4ccc(C)cc4C)cs3)sc2C)cc1,n,x,x,x
CC(NC(=O)CCc1ncc(-c2ccc(Cl)cc2)o1)c1ccc2c(c1)NC(=O)CO2 (stereo not drawn),n,x,x,x
CC(C)C[C@H](NC(=O)[C@@H](NC(=O)c1cccc(-c2ccccc2)n1)[C@@H](C)O)B(O)O,x,0.0474µM!,0.0607µM,n
O=C(N[C@@H]1CCOC[C@H]1OCCO)c1cc(C2CC2)nc2ccccc12,28.2µM,n,n,n
CN(C(=O)Cc1c[nH]c2ccccc12)c1nc2ccccc2s1,n,x,x,x
Cc1ccc(-c2nc(C(=O)N3CCN(c4cc(C)ccc4C)CC3)no2)cc1,u,n,n,n
COc1cccc(-c2nc3cnccn3c2NCCC(=O)Nc2ccc(F)cc2C)c1,28µM,u,n,n
Cc1ccc(Nc2ccnc(N3CCC(NC(=O)c4ccccc4Cl)CC3)n2)cc1,x,n,n,n
COc1ccccc1CCNC(=O)C1CC(=O)N(c2n[nH]c3cccc(F)c23)C1 (stereo not drawn),22µM,n,n,n
COCCn1cnc2ccc(-c3cccnc3OC)nc2c1=O,39.8µM,n,n,n
Cc1ccc(-c2nc(CNC(=O)[C@@H]3CCC[C@H](N)C3)[nH]c2-c2ccccn2)cc1,28µM,n,n,n
O=C(N[C@H]1CCN2C(=O)c3cc(-c4cccs4)ccc3NC(=O)[C@H]12)c1cccc(F)c1,28µM,n,n,n
CCc1noc(-c2ccn3c(CNC(=O)Cc4ccccc4OC)nnc3c2)n1,u,n,n,n
COCCN1Cc2ccc(NCC(C)C)nc2C(C)(C(=O)Nc2cccc(F)c2)C1 (stereo not drawn),32µM,n,n,n
Cc1cc(C)c(CNC(=O)c2nc(-c3cccc(O)c3)cc3[nH]ccc23)c(=O)[nH]1,31.6µM,u,n,n
CC(=O)Nc1ccc(C2(C(=O)N3CCN(c4ccccn4)CC3)CCCCC2)cc1,28µM,n,n,n
CN(C)c1ccc(C(=O)N2CCN(c3nnc4ccccn34)CC2)cc1,18µM,n,n,n
COc1ccc(CN2CCNc3cc(-c4ccccc4)ncc3C2)cc1O,n,n,n,n
CC(C)c1ccc(CC(=O)N2CCCc3ncc(C(=O)Nc4ccccc4)cc32)cc1,u,u,u,n
Cc1c(-c2ccccc2F)[nH]c2ccc(CNC(=O)CCc3cc(=O)[nH]o3)cc12,u,n,u,n
COc1ccc(-c2cc(C(=O)N3CCC(Cc4ccccc4)CC3)c3cnn(C)c3n2)cc1,x,x,x,n
SMILES,KDM5B inh,SNCA viab count,SNCA expr inhib,IP6K1 inhibitor
COc1ccc2c(c1)C(C[C@H]1CN(C(=O)C3CCC3)CC[C@H]1CC(=O)O)=NCC2,35µM,n,n,n
C=Cc1ccc(CN2C(=O)N(c3ccc(OCC)cc3)S(=O)(=O)c3ccccc32)cc1,n,x,x,x
CC(C)c1ccc(NC(=O)C2CCCC2)cc1,n,x,x,x
CN1C(=O)CCCCC1C(=O)NCC1CCN(Cc2cccc(F)c2)CC1 (stereo not drawn),n,n,n,n
N#Cc1cccc(-c2cn3c(n2)N(C(=O)CC2CCNCC2)CCC3)c1,u,n,n,n
CN(Cc1ccccc1F)c1ccc(S(N)(=O)=O)cn1,n,x,x,x
COCC(=O)N1C[C@H](NC(=O)c2nc3ccccc3n(C)c2=O)[C@@H](C2CC2)C1,22µM,n,n,n
Cc1ccccc1C(=O)NC1CCN(c2nc3ncccc3o2)CC1,32µM,n,n,n
